In PubChem BioAssay:
Calls of active or inactive are those of the source. Unless noted, no rule for the calls is given here.

Columns and labels:
[1] = compound effects on lung adenocarcinoma cell viability – A549, calcein-AM fluorescence, 48 h, basal, profiling panel (AID 1162); settings: higher = more signal; also: test concentration not given here
[2] = compound effects on differentiated 3T3-L1 adipocyte viability – cell-based, 3T3-L1 adipocytes, calcein-AM fluorescence, 48 h, basal, profiling panel (AID 1163); settings: 3T3-L1 adipocytes viability, higher = more signal; also: test concentration not given here
[3] = compound effects on hepatocellular carcinoma cell viability – HepG2, calcein-AM fluorescence, 48 h, basal, profiling panel (AID 1164); settings: higher = more signal; also: test concentration not given here
[4] = compound effects on multiple myeloma cell viability – MM1S, calcein-AM fluorescence, 48 h, basal, profiling panel (AID 1165); settings: higher = more signal;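 also: viability of MM1S multiple myeloma cells under basal unstimulated conditions; test concentration not given here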
[5] = calcein-AM signal in unstimulated myeloma cells – cell-based, calcein-AM fluorescence, 48 h, PK04 Diversity Set, profiling panel (AID 1166); settings: RPMI8226 myeloma viability, higher = more signal;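 also: cells grown under basal conditions without added stimulus; test concentration not given here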
[6] = JC-1 mitochondrial signal, unstimulated HepG2 cells – cell-based, JC-1 fluorescence, 24 h, 100 nL compound, profiling panel (AID 1167); settings: HepG2 mitochondrial potential, higher = more signal; also: test concentration not given here
[7] = JC-1 mitochondrial signal, unstimulated adipocytes – cell-based, JC-1 fluorescence, 3T3-L1 adipocytes, 24 h, 100 nL compound, profiling panel (AID 1168); settings: JC-1 mitochondrial fluorescence, higher = more signal, called active from +8 up or from −8 down; also: test concentration not given here
[8] = JC-1 mitochondrial signal, unstimulated myeloma cells – cell-based, JC-1 fluorescence, RPMI8226, 24 h, 100 nL compound, profiling panel (AID 1169); settings: JC-1 mitochondrial potential fluorescence, higher = more signal; also: test concentration not given here
[9] = JC-1 mitochondrial signal, unstimulated MM1S myeloma – cell-based, JC-1 fluorescence, 24 h, 100 nL compound, profiling panel (AID 1170); settings: MM1S mitochondrial potential, higher = more signal; also: test concentration not given here
[10] = resazurin metabolic signal in A549 cells – cell-based, resazurin fluorescence, 24 h, PK04 Diversity Set, profiling panel (AID 1171); settings: A549 viability, higher = more signal, called active from +8 up or from −8 down; also: test concentration not given here
[11] = resazurin metabolic signal in HepG2 cells – cell-based, resazurin fluorescence, 24 h, PK04 Diversity Set, profiling panel (AID 1172); settings: HepG2 viability, higher = more signal; also: test concentration not given here
[12] = budding yeast growth changes without added modifier – OD600, strain BY4716, 24 h, basal condition, primary screen (AID 1173); settings: S. cerevisiae BY4716 growth, OD600, 24 h; higher = more signal, called active from +8 up or from −8 down
[13] = viability profiling in MM1S myeloma cells – cell-based, resazurin fluorescence, basal, 24 h, PK04 Diversity Set, profiling panel (AID 1174); settings: higher = more signal, called active from +8 up or from −8 down; also: test concentration not given here
[14] = molecular target: Dihydroorotate dehydrogenase (quinone), mitochondrial (Plasmodium falciparum (isolate 3D7)) (UniProt Q08210); test: inhibition of P. falciparum DHODH – biochemical, C-terminal His tag, absorbance 600 nm, primary screen (AID 1175); settings: PfDHODH enzyme, DCIP absorbance 600 nm; higher = more signal, called active from +8 up or from −8 down;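 also: recombinant parasite enzyme with a five histidine tag at its C terminus; test concentration not given here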
Dihydroorotate dehydrogenase (quinone), mitochondrial (Plasmodium falciparum (isolate 3D7)), sequence (Q08210 whole entry, looked up): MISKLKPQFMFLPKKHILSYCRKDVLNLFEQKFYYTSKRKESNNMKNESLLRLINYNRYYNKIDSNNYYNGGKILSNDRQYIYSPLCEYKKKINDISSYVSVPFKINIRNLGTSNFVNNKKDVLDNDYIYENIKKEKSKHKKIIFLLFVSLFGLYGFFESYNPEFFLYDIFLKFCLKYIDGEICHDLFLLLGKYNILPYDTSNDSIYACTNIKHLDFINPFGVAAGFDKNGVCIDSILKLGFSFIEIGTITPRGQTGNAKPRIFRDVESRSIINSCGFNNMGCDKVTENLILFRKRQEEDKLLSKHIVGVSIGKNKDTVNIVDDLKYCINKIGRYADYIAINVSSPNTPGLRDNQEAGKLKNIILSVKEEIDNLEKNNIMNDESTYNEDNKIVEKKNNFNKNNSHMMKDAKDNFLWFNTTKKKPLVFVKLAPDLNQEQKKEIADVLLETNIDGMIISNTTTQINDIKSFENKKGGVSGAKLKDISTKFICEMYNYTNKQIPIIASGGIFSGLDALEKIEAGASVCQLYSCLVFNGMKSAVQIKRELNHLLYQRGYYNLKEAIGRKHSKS

[15] = inhibition of PAO1 biofilm formation – strain PAO1, LB-PBS medium, absorbance 600 nm, primary screen (AID 1176); also: test concentration not given here; settings: P. aeruginosa PAO1 growth/biofilm, A600, 12 h; higher = more signal
[16] = growth modulation of vineyard yeast isolate – strain RM11-1a, OD600, basal, 24 h, primary screen (AID 1177);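 also: cultures grown under basal conditions with no added stressor; test concentration not given here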; settings: S. cerevisiae RM11-1a growth, OD600, 24 h; higher = more signal, called active from +8 up or from −8 down
[17] = growth of efflux-deficient E. coli DRC39 – strain DRC39, OD650, 24 h, E. coli filamentation inducers, primary screen (AID 1178);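 also: growth measured as culture turbidity by optical density at 650 nm; test concentration not given here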; settings: E. coli DRC39 acrAB, higher = more signal, called active from +8 up or from −8 down
[18] = growth of efflux-deficient E. coli DRC39 – strain DRC39, OD650, 48 h, E. coli filamentation inducers, primary screen (AID 1179);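 also: screen aims at cell division blockers that make cells filament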; settings: E. coli DRC39 delta-acrAB growth, higher = more signal, called active from +8 up or from −8 down
[19] = viability profiling in RPMI8226 myeloma cells – cell-based, resazurin fluorescence, basal, 24 h, PK04 Diversity Set, profiling panel (AID 1180); settings: higher = more signal;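 also: RPMI8826 multiple myeloma cell line at 5000 cells per well; test concentration not given here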
[20] = molecular target: E3 ubiquitin-protein ligase XIAP (Homo sapiens) (UniProt P98170); test: small molecules binding XIAP protein – biophysical, small-molecule microarray, fluorescence 635 nm, primary screen (AID 1181); settings: higher = more signal;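 also: score merges 667 nm emission and signal to noise over triplicate slides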
E3 ubiquitin-protein ligase XIAP (Homo sapiens), sequence (P98170 whole entry, looked up): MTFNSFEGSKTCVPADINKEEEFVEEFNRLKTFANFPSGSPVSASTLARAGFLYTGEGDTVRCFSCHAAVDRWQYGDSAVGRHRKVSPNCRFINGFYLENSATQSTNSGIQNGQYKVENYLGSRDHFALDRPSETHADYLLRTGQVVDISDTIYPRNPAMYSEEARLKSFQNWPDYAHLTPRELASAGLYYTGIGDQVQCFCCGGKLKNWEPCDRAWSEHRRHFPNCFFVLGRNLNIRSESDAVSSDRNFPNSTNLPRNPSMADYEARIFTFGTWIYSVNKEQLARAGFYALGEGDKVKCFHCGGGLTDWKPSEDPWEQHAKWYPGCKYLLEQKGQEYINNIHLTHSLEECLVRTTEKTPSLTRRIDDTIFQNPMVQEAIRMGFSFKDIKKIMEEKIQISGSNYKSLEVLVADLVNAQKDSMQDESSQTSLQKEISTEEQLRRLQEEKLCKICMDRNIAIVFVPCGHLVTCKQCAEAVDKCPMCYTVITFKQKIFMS

| Compound | z-score [1] | z-score [2] | z-score [3] | z-score [4] | z-score [5] | z-score [6] | z-score [7] | z-score [8] | z-score [9] | z-score [10] | z-score [11] | z-score [12] | z-score [13] | composite z-score [14] | z-score [15] | z-score [16] | z-score [17] | z-score [18] | z-score [19] | composite z-score [20] |
| --- | --- | --- | --- | --- | --- | --- | --- | --- | --- | --- | --- | --- | --- | --- | --- | --- | --- | --- | --- | --- |
| Cc1ccc(S[C@]2(C(=O)O)CC(=O)N(Cc3cc(C(F)(F)F)cc(C(F)(F)F)c3)[C@@H]2c2ccc(CO)cc2I)cc1 | 0.673 | 0.429 | 0.324 | -3 | -2.22 | -0.338 | -0.459 (inactive) | -0.325 | -1.36 | 0.288 (inactive) | -0.101 | -3.06 (inactive) | -2.57 (inactive) | 0.0643 (inactive) | -0.481 (inactive) | 0.555 (inactive) | 0.0907 (inactive) | -0.0983 (inactive) | -1.47 | -0.136 |
| CCCC=C(CCC)[C@@H](NS(=O)(=O)c1ccc(-c2ccccc2)cc1)c1ccc(C(=O)OC)cc1 | -1.34 | 0.906 | -1.52 | -1.18 | -2.93 | -4.34 | 0.0846 (inactive) | 0.326 | -1.78 | 1.35 (inactive) | 0.0252 | 1.72 (inactive) | 0.303 (inactive) | -4.09 (inactive) | 2.67 (inactive) | 0.239 (inactive) | -0.811 (inactive) | -0.299 (inactive) | 0.305 | -0.0948 |
| COc1cc(CO)cc(I)c1O[C@H]1C=C(C(=O)NCCO)C[C@@H](N(CC2CCCCC2)C(=O)c2cc3ccccc3oc2=O)[C@@H]1O | 0.846 | -0.5 | 0.206 | 1.01 | -1.1 | 0.919 | -0.294 (inactive) | -0.806 | -0.467 | -0.206 (inactive) | 0.479 | -0.514 (inactive) | 0.308 (inactive) | -0.23 (inactive) | 0.343 (inactive) | 0.372 (inactive) | 0.663 (inactive) | 0.283 (inactive) | 0.393 | -0.12 |
| COC(=O)C(CC#Cc1ccc2c(c1)[C@]1(C(=O)N2)[C@H](C(=O)N2CCCCCCC2)[C@H]2C(=O)O[C@H](c3ccccc3)[C@H](c3ccccc3)N2[C@@H]1c1ccc(O)cc1)C(=O)OC | 0.654 | 1.27 | 0.294 | -1.25 | -0.248 | -0.21 | -0.0509 (inactive) | 0.145 | -1.15 | -0.429 (inactive) | 0.436 | -0.636 (inactive) | 0.636 (inactive) | -0.665 (inactive) | 0.473 (inactive) | -0.016 (inactive) | -0.177 (inactive) | -0.312 (inactive) | 0.402 | 0.0512 |
| CC(=O)NCCCC[C@@H]1NC(=O)[C@@H]2C[C@H](C(=O)NCc3ccc(F)cc3)[C@H](c3cccc(OCCO)c3)N2C1=O | 0.53 | 0.0222 | 0.64 | -0.0893 | -0.12 | -0.0575 | -0.568 (inactive) | -0.3 | -0.513 | -0.12 (inactive) | -0.352 | 0.473 (inactive) | 0.0366 (inactive) | -0.79 (inactive) | 0.298 (inactive) | 0.625 (inactive) | -0.34 (inactive) | -0.17 (inactive) | 0.168 | -0.335 |
| CCCC[C@@H]1C[C@H]1[C@@H](NC(=O)c1ccccc1)c1ccccc1C(F)(F)F | -0.407 | 0.128 | -0.0379 | -1.69 | -0.947 | -1.06 | -0.895 (inactive) | -0.472 | -0.573 | 2.38 (inactive) | 0.826 | 0.66 (inactive) | -0.159 (inactive) | -0.454 (inactive) | 0.951 (inactive) | -0.114 (inactive) | -0.372 (inactive) | -0.464 (inactive) | 0.0311 | -0.261 |
| CCCC=C(CCC)[C@@H](NS(=O)(=O)c1cccc(C(F)(F)F)c1)c1ccc(C(=O)OC)cc1 | -0.336 | -0.0748 | -1.07 | -0.008 | -0.341 | -1.25 | -0.413 (inactive) | 0.0542 | -1.04 | 0.206 (inactive) | 1.18 | 0.661 (inactive) | 0.179 (inactive) | -0.237 (inactive) | -0.94 (inactive) | -0.279 (inactive) | -0.0305 (inactive) | -0.0262 (inactive) | -0.16 | 0.0506 |
| CCCCCCc1nc(-c2cc(C)c(OC)c(C)c2)cc2c1[Si](C(C)C)(C(C)C)O[C@H]2c1ccccc1 | 0.723 | -0.185 | -0.59 | -0.0523 | -0.942 | 0.201 | -0.152 (inactive) | 0.77 | -0.683 | 0.732 (inactive) | 0.0796 | 0.54 (inactive) | 0.0808 (inactive) | -0.292 (inactive) | -0.334 (inactive) | 0.315 (inactive) | 0.609 (inactive) | 0.228 (inactive) | 0.219 | -0.244 |
| C[C@]1(C(=O)NCCN2CCOCC2)c2ccccc2C(=O)N(Cc2ccccc2)[C@H]1c1ccc(CO)cc1 | 0.665 | -0.337 | -0.289 | 0.763 | -1.71 | 1.58 | -0.782 (inactive) | -0.0116 | -0.225 | 0.583 (inactive) | 0.702 | -0.46 (inactive) | 0.402 (inactive) | 1 (inactive) | 0.662 (inactive) | 1.2 (inactive) | 0.223 (inactive) | 0.134 (inactive) | 0.85 | 0.144 |
